Source: PubChem BioAssay
The list is not random: actives were taken first. Their share in the collection is about 2.2%.
MEKK2 mut-MEK5: signal of MEK5 binding to mutant human MEKK2 PB1 domain; bead flow cytometry, Alexa488-MEK5 binding to MEKK2 mutant; percent response, % at 10 µM; hit rate 0.35% among 290,000; AID 1530; in the data active = percent response above about 24%, passing the limit was not always enough
VLA-4 inh: inhibition in a human VLA-4 binding assay; P13612; VLA-4 expressing cells, ligand binding flow cytometry; inhibition, % (about 7 µM as worked out from the volumes in the protocol); hit rate 0.2% among 330,000; AID 2557; in the data active = inhibition above about 50%
MEKK3 PB1 HTS: raises or lowers MEK5 binding to the human MEKK3 PB1 domain; bead-based flow cytometry, Alexa488-MEK5 binding to MEKK3; actives lie on both sides; 0 = blocked by unlabeled MEK5, 100 = vehicle; binding response (% of control), % at 10 µM; hit rate 1.4% among 290,000; AID 1529; Q99759;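 active = binding response more than 3 SD above or below the average of its plate-row segment, actives on both sides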;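 also: Alexa488 bead fluorescence after subtracting the streptavidin-only scavenger bead signal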
Target sequence (Q99759 whole entry, looked up, the tested form may be a part): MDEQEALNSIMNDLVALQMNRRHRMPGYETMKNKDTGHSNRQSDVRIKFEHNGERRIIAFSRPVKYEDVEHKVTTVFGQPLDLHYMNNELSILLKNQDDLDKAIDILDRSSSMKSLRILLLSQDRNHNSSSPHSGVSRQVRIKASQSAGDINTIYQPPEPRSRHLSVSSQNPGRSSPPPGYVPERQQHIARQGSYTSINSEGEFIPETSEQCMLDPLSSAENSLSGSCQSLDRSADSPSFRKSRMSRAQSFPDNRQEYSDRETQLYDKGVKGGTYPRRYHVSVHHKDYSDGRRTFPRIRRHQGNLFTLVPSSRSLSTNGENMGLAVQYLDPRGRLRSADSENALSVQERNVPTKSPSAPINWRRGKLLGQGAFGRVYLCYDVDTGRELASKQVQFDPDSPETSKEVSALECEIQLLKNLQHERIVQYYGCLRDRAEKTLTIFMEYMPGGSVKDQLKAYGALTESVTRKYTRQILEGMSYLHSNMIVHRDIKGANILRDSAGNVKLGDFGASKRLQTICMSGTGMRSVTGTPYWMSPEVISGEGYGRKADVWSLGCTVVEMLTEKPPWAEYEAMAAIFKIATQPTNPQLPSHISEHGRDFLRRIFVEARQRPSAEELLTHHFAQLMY
MEKK2 WT-MEK5: raises or lowers MEK5 binding to wildtype human MEKK2 PB1 domain | bead flow cytometry, Alexa488-MEK5 binding to MEKK2 WT; actives lie on both sides | binding response (% of control), % at 10 µM | hit rate 1.1% among 290,000 | AID 1531; in the data active = binding response below about 67% or above about 130%
MEKK2wt confirm: raises or lowers MEK5 binding to wildtype human MEKK2, retest. bead flow cytometry, Alexa488-MEK5 binding to MEKK2 WT; actives lie on both sides. shares compounds with MEKK3 PB1 HTS. hit rate 2.4% among 5,900. AID 1892. binding response (% of control), % at 10 µM; in the data active = binding response below about 16% or above about 210%; inactive = in between
MEKK2mut confirm: signal of MEK5 binding to mutant human MEKK2, retest; shares compounds with MEKK3 PB1 HTS; bead flow cytometry, Alexa488-MEK5 binding to MEKK2 mutant; percent response, % at 10 µM; hit rate 2% among 5,900; in the data active = percent response mostly above about 71%, no sharp cut-off; inactive = mostly below about 38%;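 also: higher means compound restores mutant binding toward wildtype level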
MEKK3 confirm: MEKK3-MEK5 PB1 inhibition, single concentration confirmation; bead flow cytometry, Alexa488-MEK5 binding to MEKK3; stronger effect = lower value; binding response (% of control), % at 10 µM; shares compounds with MEKK3 PB1 HTS; hit rate 1.8% among 5,900;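 active = binding response below 72% of control, or above a set upper limit, though filed actives all read lower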;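 also: 100% = DMSO only wells and 0% = binding blocked by excess unlabeled MEK5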
Numbers without * were called inactive; [ ] = dose if it differs, or a comment.

For COc1ccc(C2c3c(ncn(Cc4ccco4)c3=N)Oc3ccc4ccccc4c32)cc1 (centres undefined) the results were MEKK2 mut-MEK5 56*, VLA-4 inh 32, MEKK3 PB1 HTS 106, MEKK2 WT-MEK5 185*, MEKK2wt confirm 190, MEKK2mut confirm 62 and MEKK3 confirm 112.
`Cc1ccc(CC(=O)N2CCN(C(=O)c3ccco3)CC2)cc1` gave MEKK2 mut-MEK5 -14, VLA-4 inh 1, MEKK3 PB1 HTS 49*[inhibitor], MEKK2 WT-MEK5 58, MEKK2wt confirm 102, MEKK2mut confirm 3 and MEKK3 confirm 103.
For CCCCN(C)C(=O)C1CCN(Cc2cccc(OCc3ccccc3)c2)CC1 the results were MEKK2 mut-MEK5 15, VLA-4 inh 16, MEKK3 PB1 HTS 104 and MEKK2 WT-MEK5 107.
`O=C(Nc1nnc(-c2ccco2)o1)c1ccc(N2C(=O)CCC2=O)cc1` gave MEKK2 mut-MEK5 -2, VLA-4 inh 3, MEKK3 PB1 HTS 70*[inhibitor], MEKK2 WT-MEK5 87, MEKK2wt confirm 95, MEKK2mut confirm 2 and MEKK3 confirm 106.
Screening Cc1cccc(C)c1NC(=O)C(=O)NCCCN1CCOCC1 returned MEKK2 mut-MEK5 -1, VLA-4 inh -37, MEKK3 PB1 HTS 61*[inhibitor], MEKK2 WT-MEK5 93, MEKK2wt confirm 100, MEKK2mut confirm -1 and MEKK3 confirm 103.
Screening CCC(C)(C)n1nnnc1C(c1cccnc1)N1CCN(c2cccc(C(F)(F)F)c2)CC1 (centres undefined) returned MEKK2 mut-MEK5 7, VLA-4 inh 2, MEKK3 PB1 HTS 123*, MEKK2 WT-MEK5 120, MEKK2wt confirm 101, MEKK2mut confirm -2 and MEKK3 confirm 102.
For Cc1ccc(C(=O)C[n+]2ccc(Cc3ccccc3)cc2)cc1 the results were MEKK2 mut-MEK5 2, VLA-4 inh 1, MEKK3 PB1 HTS 104 and MEKK2 WT-MEK5 106.
For O=C(O)COc1cccc(NC(=O)c2ccccc2)c1 the results were MEKK2 mut-MEK5 4, VLA-4 inh 0, MEKK3 PB1 HTS 105 and MEKK2 WT-MEK5 106.
For Cc1ccsc1/C=N/NC(=O)Cn1nc(C)c([N+](=O)[O-])c1C the results were MEKK2 mut-MEK5 -13, VLA-4 inh 3, MEKK3 PB1 HTS 93 and MEKK2 WT-MEK5 92.
Screening COc1ccccc1Oc1nnnn1-c1ccc(C(N)=O)cc1 returned MEKK2 mut-MEK5 4, MEKK3 PB1 HTS 101 and MEKK2 WT-MEK5 104.
Screening CC1CCN(Cc2ccc(-c3nnn(CC(=O)Nc4ccccc4Cl)n3)cc2)CC1 returned MEKK2 mut-MEK5 -3, VLA-4 inh 6, MEKK3 PB1 HTS 103 and MEKK2 WT-MEK5 108.
Screening COc1cc2c3nnc(-c4ccccc4)c-3cn(Cc3ccc(F)cc3)c2cc1OC returned MEKK2 mut-MEK5 36, VLA-4 inh -2, MEKK3 PB1 HTS 99, MEKK2 WT-MEK5 166*, MEKK2wt confirm 187, MEKK2mut confirm 48 and MEKK3 confirm 113.
For S=C(NCCN1CCOCC1)N/N=C/c1c2ccccc2cc2ccccc12 the results were MEKK2 mut-MEK5 -10, VLA-4 inh -7, MEKK3 PB1 HTS 1.0*[inhibitor], MEKK2 WT-MEK5 -2.0*[inhibitor], MEKK2wt confirm 108, MEKK2mut confirm 4 and MEKK3 confirm 102.
CCN1/C(=C/c2ccc3cccc(C)c3[n+]2CC)Sc2ccccc21 was read as MEKK2 mut-MEK5 -27, MEKK3 PB1 HTS 73, MEKK2 WT-MEK5 40*[inhibitor], MEKK2wt confirm 62, MEKK2mut confirm -21 and MEKK3 confirm 95.
`O=C(CSc1ccc2nnc(-c3cccc(F)c3)n2n1)NCC1CCCO1` (centres undefined) gave MEKK2 mut-MEK5 7, VLA-4 inh -2, MEKK3 PB1 HTS 107 and MEKK2 WT-MEK5 111.
Screening O=C1CCN(CCc2ccccc2)CCN1[C@H](CO)Cc1ccccc1 returned MEKK2 mut-MEK5 -4, VLA-4 inh 23, MEKK3 PB1 HTS 100 and MEKK2 WT-MEK5 102.
Cc1cc(NCCCn2ccnc2)n2nc(C)c(-c3ccccc3)c2n1 was read as MEKK2 mut-MEK5 1, VLA-4 inh 9, MEKK3 PB1 HTS 88 and MEKK2 WT-MEK5 98.
`CCc1ccccc1NC(=O)CSc1nc2n[nH]c(C)c2c(=N)n1-c1cccc(OC)c1` gave MEKK2 mut-MEK5 19, VLA-4 inh 6, MEKK3 PB1 HTS 114, MEKK2 WT-MEK5 140*, MEKK2wt confirm 109, MEKK2mut confirm 1 and MEKK3 confirm 101.
O=C(CCC(=O)Nc1ccc(F)cc1)N/N=C/c1ccccc1O was read as MEKK2 mut-MEK5 5, VLA-4 inh 14, MEKK3 PB1 HTS 149*, MEKK2 WT-MEK5 124, MEKK2wt confirm 106, MEKK2mut confirm 8 and MEKK3 confirm 107.
O=C(C[n+]1cccc(CNC(=O)c2ccc(OC(F)F)cc2)c1)Nc1cc(C(F)(F)F)ccc1Cl was read as MEKK2 mut-MEK5 25, VLA-4 inh 15, MEKK3 PB1 HTS 101, MEKK2 WT-MEK5 144*, MEKK2wt confirm 155, MEKK2mut confirm 18 and MEKK3 confirm 102.
Screening O=C(N/N=C/c1ccncc1)c1cnccn1 returned MEKK2 mut-MEK5 6, VLA-4 inh 11, MEKK3 PB1 HTS 105 and MEKK2 WT-MEK5 108.
CCN1CCN(Cc2ccc(NC(=O)c3cc(NC(=O)c4cc5cccc(OC)c5o4)cc(OC)c3)cc2C(F)(F)F)CC1 was read as MEKK2 mut-MEK5 158*, VLA-4 inh 14, MEKK3 PB1 HTS 124*, MEKK2 WT-MEK5 148*, MEKK2wt confirm 251*, MEKK2mut confirm 93* and MEKK3 confirm 111.
Screening C#CCOCCOCCOCCNc1nc(N2CCN(C(=O)[C@H]([C@@H](C)CC)n3cc([C@@H](N)CC(C)C)nn3)CC2)nc(N2CCN(C(=O)[C@H](Cc3ccc(O)cc3)n3cc([C@@H](N)C(C)CC)nn3)CC2)n1 (some centres undefined) returned MEKK2 mut-MEK5 21, VLA-4 inh -3, MEKK3 PB1 HTS 106, MEKK2 WT-MEK5 156*, MEKK2wt confirm 129, MEKK2mut confirm 15 and MEKK3 confirm 103.
For O=C(NC1(C(F)(F)F)NC(=O)N(Cc2ccccc2)C1=O)c1cccnc1 (centres undefined) the results were MEKK2 mut-MEK5 0, VLA-4 inh 9, MEKK3 PB1 HTS 99 and MEKK2 WT-MEK5 103.
For Cc1onc(-c2ccccc2Cl)c1C(=O)N1CCN(C)CC1 the results were MEKK2 mut-MEK5 1, VLA-4 inh 7, MEKK3 PB1 HTS 105 and MEKK2 WT-MEK5 108.
For N#CC1=C(N)OC2=C(C(=O)CCC2)[C@]12C(=O)N(CC(N)=O)c1ccccc12 the results were MEKK2 mut-MEK5 -21, VLA-4 inh -5, MEKK3 PB1 HTS 0.0*[inhibitor], MEKK2 WT-MEK5 -1.0*[inhibitor], MEKK2wt confirm 104, MEKK2mut confirm 1 and MEKK3 confirm 97.
`N#CCc1nc2n(n1)Cc1ccccc1-2` gave VLA-4 inh 10, MEKK3 PB1 HTS 124*, MEKK2 WT-MEK5 136*, MEKK2wt confirm 101, MEKK2mut confirm 16 and MEKK3 confirm 103.
